# A number with no mark means an inactive call.
# Tested on: Falciformispora senegalensis CBS197.79
# Test: growth relative to untreated control; higher = less inhibition, active = 20 or less
# Procedure, shortened: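 Compound at 100 or 25 µM was applied for 7 days at 37 °C to hyphal fragments of M. mycetomatis MM55 or F. senegalensis CBS197.79 in 96-well plates. Fragments were suspended in colourless RPMI 1640 with L-glutamine and MOPS at 68–72% transmission at 660 nm, and viability was read with MTS (2 h, 490 nm) or resazurin (600 nm). Growth is reported as blank-corrected metabolic activity relative to the blank-corrected untreated growth control.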
SMILES,growth (25 µM),growth (100 µM)
O=C(NC(=O)c1c(F)cccc1F)Nc1ccc(Cl)cc1,92.8%,84.5%
FC(F)(F)c1cc(Cl)cc(Nc2nc3cnc(OC4CCC4)cc3n2[C@@H]2CCNC2)c1,99.8%,108%
Cc1sc2c(c1C)C(c1ccc(Cl)cc1)=N[C@@H](CC(=O)OC(C)(C)C)c1nnc(C)n1-2,101%,97.4%
N#CCNC(=O)c1cnccc1C(F)(F)F,85.9%,87.5%
CN(C)CCn1c(Nc2cc(Cl)cc(C(F)(F)F)c2)nc2cnc(NC3CCCC3)cc21,94.1%,105%
CC(F)c1ncnc(NCCc2ccc(OC(F)(F)F)cc2)c1Cl (configuration not stated),90.5%,82.9%
CC1(Nc2ncc3nc(Nc4cc(Cl)cc(C(F)(F)F)c4)n(C4CCNC4)c3n2)CC1 (configuration not stated),83.5%,52.1%
COc1ccc(C[C@H]2NC[C@H](O)[C@H]2OC(C)=O)cc1,5.78% (active),14.4% (active)
CC(C)(C)Nc1cc2c(cn1)nc(Nc1cc(Cl)cc(C(F)(F)F)c1)n2C1CCNC1 (configuration not stated),15.1% (active),14.1% (active)
Clc1ccc(C(OCCN2CCCCC2)c2ccccc2)cc1 (configuration not stated),100%,13.2% (active)
CNCCn1c(Nc2cc(Cl)cc(C(F)(F)F)c2)nc2cnc(NC3CC(F)(F)C3)cc21,69%,26.2%
CCOC(=O)CC(SP(=S)(OC)OC)C(=O)OCC (configuration not stated),98.4%,95.2%
COc1ccc(Cc2nccc3cc(OC)c(OC)cc23)cc1OC,110%,104%
CNC(=O)c1cc(C#N)cc(C)c1NC(=O)c1cc(Br)nn1-c1ncccc1Cl,89.6%,103%
N#Cc1nn(-c2c(Cl)cc(C(F)(F)F)cc2Cl)c(N)c1S(=O)C(F)(F)F (configuration not stated),92.1%,88.4%
CCOP(=S)(OCC)Oc1nc(Cl)c(Cl)cc1Cl,92.9%,69%

SMILES,growth (25 µM),growth (100 µM)
O=C(NC(=O)c1ccccc1Cl)Nc1ccc(OC(F)(F)F)cc1,84.1%,76.1%
CC(COc1ccc(Oc2ccccc2)cc1)Oc1ccccn1 (configuration not stated),88.9%,75.6%
CC1(C)C(/C=C(\Cl)c2ccc(Cl)cc2)C1C(=O)OC(C#N)c1ccc(F)c(Oc2ccccc2)c1 (configuration not stated),74.8%,93.3%
N#Cc1nn(-c2c(Cl)cc(C(F)(F)F)cc2Cl)c(NCc2ccccn2)c1SC(F)F,85.6%,101%
CC1(C)CNC(=NN=C(C=Cc2ccc(C(F)(F)F)cc2)C=Cc2ccc(C(F)(F)F)cc2)NC1,88.7%,107%
COP(=S)(OC)Oc1nc(Cl)c(Cl)cc1Cl,91.7%,93.4%
CN(c1cc(NC(=O)c2ccc(F)cc2)ccn1)C1CCN(Cc2cccc(F)c2)CC1,66%,30.2%
COC(C)(C)CCCC(C)C/C=C/C(C)=C/C(=O)OC(C)C (configuration not stated),89.3%,97.8%
ClC1=C(Cl)[C@@]2(Cl)[C@H]3C[C@@H](Cl)[C@H](Cl)[C@H]3[C@@]1(Cl)C2(Cl)Cl,64.8%,78.3%
Clc1cc(Cl)cc(Nc2nc3cnc(NC4CCCC4)cc3n2C2CCNC2)c1 (configuration not stated),52.2%,77.4%
CC[C@H]1CN2CCc3cc(OC)c(OC)cc3[C@@H]2C[C@@H]1C[C@H]1NCCc2cc(OC)c(OC)cc21,100%,18.3% (active)
COc1cc(/C=N/c2c(SC(F)(F)F)c(C#N)nn2-c2c(Cl)cc(C(F)(F)F)cc2Cl)ccc1O,84.8%,90.9%
O=C1C=C(N(Cc2ccc(Cl)nc2)CC(F)F)CO1,96.7%,89.3%
CCc1nn(C)c(C(=O)NCc2ccc(Oc3ccc(C)cc3)cc2)c1Cl,98.1%,79.9%
C[C@@H]1O[C@@H](O[C@@H]2C=C3CC[C@@H]4[C@H](CC[C@]5(C)[C@@H](c6ccc(=O)oc6)CC[C@]45O)[C@@]3(C)CC2)[C@H](O)[C@H](O)[C@H]1O,99.3%,104%

# From the supplement of paper PMC11172423
